Hits are enriched below; roughly 3.1% of the tested compounds scored in any of these assays.
PLK1 PBD inh = PLK1 (human) polo-box domain binding inhibition | P53350 | Plk1 PBD binding of FITC phosphopeptide, fluorescence polarization | Potency, µM, without a hit: max response, negative = inhibition, most hits filed as inhibitors | actives 2.8% (n = 360,000) | AID 720504; also: potency is read from the fitted curve at half-maximal effect; series mostly up to about 57 µM; % is scaled to controls: 0 for no effect and ±100 for the full control effect; nearly all actives have a fitted effect of over 65% in size
VDR inh = inhibitors of human vitamin D receptor; VDR-SRC2-3 peptide fluorescence polarization, 2 h; actives 0.93% (n = 400,000); AID 504847; P11473; Potency, µM, without a hit: max response, negative = inhibition, usual class: inhibitors; also: potency is read from the fitted curve at half-maximal effect; % is scaled to controls: 0 for no effect and ±100 for the full control effect
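FP read-out; VDR + SRC2-3 coactivator peptide; 23 nl compound by pintool; 2 h RT incubation; reagents held at 4 deg C, protected from light.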
TSHR antag = human thyrotropin receptor antagonism. P16473. actives 0.2% (n = 330,000). activity change, negative = inhibition, % at 11.5 µM. TSHR-expressing cells, TSH-stimulated cAMP HTRF, 2 h; active compounds read low;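 active = activity change below a set negative limit, meaning inhibition stronger than a set level, cut at about -70% in these data; inconclusive = activity change between two set negative limits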; also: % is scaled to controls: 0 for no effect and ±100 for the full control effect
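TSHR-expressing cells, 200/well, pre-treated with compound, then stimulated with EC80 TSH (4nM final) for 2 hours at 37 deg C. cAMP measured by competitive HTRF: anti-cAMP cryptate antibody in lysis buffer plus cAMP-d2, read after 30 minutes at room temperature.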
uPA generation = blocks generation of uPA at the cell surface; cell surface uPA generation assay, qHTS; Potency, µM (highest dose often 38.3 µM), inactives show at the top dose activity change, negative = inhibition, actives largely listed as inhibitors; actives 0.31% (n = 330,000); AID 540303; active = well fitted inhibition curve with a large enough effect; inconclusive = small, poorly fitted or top-dose-only effect; inactive = no such curve, though single readings can be large or run the other way; tested in mouse RAW 264.7 cells; also: potency is read from the fitted curve at half-maximal effect; % is scaled to controls: 0 for no effect and ±100 for the full control effect; nearly all actives have a fitted effect of over 55% in size
TSG101-PTAP inh = blocks PTAP/TSG101 interaction to inhibit HIV-1 budding | 340,000 tested, under 10 active | Q99816 | Fluorescence polarization, FITC-PTAP peptide / Tsg101 binding | Potency, µM (top dose mostly 115 µM), inactives show top-dose activity change, negative = inhibition, actives largely listed as inhibitors; active = well fitted inhibition curve with a large enough effect in the main read-out, with a control signal flat, not every such curve was filed as active; inconclusive = small, poorly fitted or top-dose-only effect, or effect the other way, or a change in a side signal; inactive = no such curve, though single readings can be large or run the other way; also: potency is read from the fitted curve at half-maximal effect; % of control where 0% means no effect
Target sequence (Q99816 whole entry, looked up): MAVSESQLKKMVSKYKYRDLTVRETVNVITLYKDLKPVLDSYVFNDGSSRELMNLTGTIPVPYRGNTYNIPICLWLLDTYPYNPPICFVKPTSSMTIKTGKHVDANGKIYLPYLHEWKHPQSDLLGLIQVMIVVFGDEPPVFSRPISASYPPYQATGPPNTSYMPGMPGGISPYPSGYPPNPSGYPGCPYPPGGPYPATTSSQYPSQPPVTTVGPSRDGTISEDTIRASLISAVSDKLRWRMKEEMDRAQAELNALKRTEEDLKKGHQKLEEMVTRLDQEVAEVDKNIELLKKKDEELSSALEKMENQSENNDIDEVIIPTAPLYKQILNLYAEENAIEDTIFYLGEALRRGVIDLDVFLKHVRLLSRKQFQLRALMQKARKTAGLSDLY
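FP read-out: FITC-PTAP peptide, 50 nM final, binding Tsg101 binding domain, 10 uM final; 20 min, r.t.; 10 mM HEPES pH 7.5, 0.15 M NaCl, 0.01% Tween 20, 3 mM EDTA, 0.1 mM TCEP.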
USP1-UAF1 confirm = validation of human USP1/UAF1 inhibitors; shares compounds with VDR inh; Ub-Rhodamine cleavage, fluorescence kinetic read; Potency, µM (series often up to 114 µM), without a hit: top-dose activity change, negative = inhibition, hits mostly inhibitors; actives 50% (n = 50)
VDR confirm = inhibits human vitamin D receptor, primary hit validation | shares compounds with VDR inh | VDR-coactivator inhibition assay, qHTS confirmation | Potency, µM, usual class: inhibitors | actives 89% (n = 840); also: potency is read from the fitted curve at half-maximal effect
VDR FP = blocks human VDR-coactivator binding in fluorescein assay; shares compounds with VDR inh; VDR-coactivator binding, fluorescein fluorescence polarization; Potency, µM (highest dose often 57.1 µM), for the others: top-dose activity change, negative = inhibition, usual class: inhibitors; actives 48% (n = 840); AID 602200; also: potency is read from the fitted curve at half-maximal effect
VDR bla reporter = inhibits human VDR in beta-lactamase reporter cells; shares compounds with VDR inh; VDR beta-lactamase reporter cells, FRET ratio; cells co-treated with VDR agonist LG190178; Potency, µM (highest dose often 46.1 µM), for the others: at the top dose activity change, negative = inhibition, hits mostly inhibitors; actives 23% (n = 840); AID 602202; also: potency is read from the fitted curve at half-maximal effect; % is scaled to controls: 0 for no effect and ±100 for the full control effect
VDR viability = cell toxicity, VDR inhibitor hit counter-screen | AID 602204 | Potency, µM (titrated, usually from 48.3 µM), for inactives: top-dose activity change, negative = cytotoxicity, hits mostly cytotoxic | shares compounds with VDR inh | cytotoxicity counter-screen, cell viability, qHTS | actives 18% (n = 840);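 also: potency is read from the fitted curve at half-maximal effect; plate controls were DMSO for no effect and high-concentration cycloheximide for full effect; nearly all actives have a fitted effect of over 75% in size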
The depositor's hits bear a star. Unless noted, calls follow the shape of the dose curve; as a rule, active = well fitted curve in the direction sought with a large enough effect; inconclusive = small, poorly fitted or top-dose-only effect, or another doubt; inactive = no such curve, though single readings can be large; an effect the other way counts as inactive or inconclusive.

What do the screens show for `CCOC(=O)c1nc(NCCc2ccccc2)sc1C`?
PLK1 PBD inh: -5.1%; VDR inh: 0.8%; TSHR antag: 13.9; uPA generation: 1.0%; TSG101-PTAP inh: -1.1%

What do the screens show for `COc1ccc(C2=CC(c3ccc(OC)c(OC)c3)NC(=S)N2)cc1` (centres undefined)?
PLK1 PBD inh: inconclusive; VDR inh: -1.5%; TSHR antag: -9.4; uPA generation: 4.0%; TSG101-PTAP inh: -7.0%

Results for C(=C\c1ccncc1)/c1ccncc1 ?
PLK1 PBD inh: -29.3%; VDR inh: -11.4%; TSHR antag: -4.2; uPA generation: -4.9%; TSG101-PTAP inh: -0.3%

What do the screens show for `Cc1nn(-c2ccccc2)c(Cl)c1C1C(C#N)=C(N)Oc2c1c(C)nn2-c1ccccc1` (centres undefined)?
PLK1 PBD inh: -27.4%; VDR inh: -11.5%; TSHR antag: 1.3; uPA generation: -4.1%; TSG101-PTAP inh: -8.9%

What do the screens show for `Nc1ccc(-c2nc3ccc(-c4nc5ccc(N)cc5[nH]4)cc3[nH]2)cc1`?
VDR inh: 1.9%; TSHR antag: -15.4; USP1-UAF1 confirm: inconclusive

How did COC(=O)c1c(NC(=O)c2nc(SC)ncc2Cl)sc2c1CCCC2 do in these assays?
VDR inh: 18.8%

How did CCOC(=O)c1ccc(S(=O)(=O)Nc2cc(S(=O)(=O)N3CCOCC3)ccc2O)cc1 do in these assays?
PLK1 PBD inh: 5.32µM*; VDR inh: 44.7µM*; TSHR antag: -30.5; uPA generation: -6.0%; TSG101-PTAP inh: -5.6%; VDR confirm: 8.44*; VDR FP: inconclusive; VDR bla reporter: 0.3%; VDR viability: 2.6%

How did O=C(/C=C/c1ccc(F)cc1)c1ccccc1Br do in these assays?
PLK1 PBD inh: -16.6%; VDR inh: 31.6µM*; TSHR antag: -13.5; uPA generation: -7.0%; TSG101-PTAP inh: -1.6%; VDR confirm: 11.9*; VDR FP: inconclusive; VDR bla reporter: inconclusive; VDR viability: inconclusive

Results for CN(C)S(=O)(=O)c1ccc(C(=O)/C=C/c2cccnc2)cc1 ?
PLK1 PBD inh: -2.6%; VDR inh: 20µM*; TSHR antag: 1.7; uPA generation: 3.1%; TSG101-PTAP inh: -0.7%; VDR confirm: inconclusive; VDR FP: inconclusive; VDR bla reporter: 21.3%; VDR viability: inconclusive

How did COc1cccc(C(=O)Oc2ccccc2/C=C\C(=O)c2cc3ccccc3o2)c1 do in these assays?
PLK1 PBD inh: -13.5%; VDR inh: inconclusive; TSHR antag: -22.1; uPA generation: 8.91µM*; TSG101-PTAP inh: -0.8%; VDR confirm: 2.82*; VDR FP: 3.16µM*; VDR bla reporter: inconclusive; VDR viability: -21.7%

Results for CN(C)c1ccc(CNC(=O)C2CCN(Cc3cc4ccccc4n3Cc3ccccc3)CC2)cc1 ?
VDR inh: 16.8%

Results for Cc1ccc(/C=C2\C(=O)ON=C2c2ccccc2)o1 ?
PLK1 PBD inh: inconclusive; VDR inh: inconclusive; TSHR antag: 8.3; uPA generation: -4.4%; TSG101-PTAP inh: -0.8%

Results for CCOC(=O)c1sc2nc(N3CCOCC3)c3c(c2c1N)CCC3 ?
PLK1 PBD inh: -2.9%; VDR inh: -10.5%; TSHR antag: 8.1; uPA generation: -0.7%; TSG101-PTAP inh: -1.3%

How did Cc1cccc(NC(c2ccc(O)cc2)c2ccc3ccc(C)nc3c2O)n1 (centres undefined) do in these assays?
PLK1 PBD inh: 4.23µM*; VDR inh: 44.7µM*; TSHR antag: -1.6; uPA generation: -9.2%; TSG101-PTAP inh: -0.8%; VDR confirm: 10.6*; VDR FP: inconclusive; VDR bla reporter: 26.4%; VDR viability: 0.4%

Results for CCN1c2ccccc2-c2nc(SCC(=O)Nc3ccc(C)c(Cl)c3)ncc2S1(=O)=O ?
VDR inh: 5.6%

What do the screens show for `O=S(=O)(c1ccc(NCCCO)nc1)N1CCOCC1`?
PLK1 PBD inh: 0.4%; VDR inh: -5.1%; TSHR antag: -1.2; uPA generation: 3.7%; TSG101-PTAP inh: -2.1%

What do the screens show for `CCOc1c(Br)cc(/C=C2/SC(=O)N(CC(=O)N3CCCC3)C2=O)cc1OC`?
PLK1 PBD inh: -12.3%; VDR inh: 1.4%; TSHR antag: -8.8; uPA generation: 1.3%; TSG101-PTAP inh: 0.0%

Results for COc1cccc(CNC(=O)C(CC(C)C)NS(=O)(=O)c2ccc3c(c2)oc(=O)n3C)c1 (centres undefined) ?
VDR inh: -13.1%

How did CCOC(=O)c1c(C2COc3ccccc3O2)csc1NC(=O)c1ccco1 (centres undefined) do in these assays?
PLK1 PBD inh: 2.51µM*; VDR inh: inconclusive; TSHR antag: 11.8; TSG101-PTAP inh: -5.0%; VDR confirm: inconclusive; VDR FP: 2.24µM*; VDR bla reporter: -25.0%; VDR viability: -4.3%

Results for COc1ccc(/C=C2/C(=O)N(c3c(F)c(F)c(F)c(F)c3F)N=C2C)cc1 ?
PLK1 PBD inh: 6.7µM*; VDR inh: 50.1µM*; TSHR antag: 16.2; uPA generation: 12.8%; TSG101-PTAP inh: -6.9%; VDR confirm: inconclusive; VDR FP: 17.8µM*; VDR bla reporter: 15.0%; VDR viability: 22.2%

What do the screens show for `C=CCn1c(O)c(C2=c3ccccc3=NC2=O)c2ccccc21`?
PLK1 PBD inh: 16.8µM*; VDR inh: 20µM*; TSHR antag: 18.0; uPA generation: -7.0%; TSG101-PTAP inh: -4.8%; VDR confirm: 16.8*; VDR FP: inconclusive; VDR bla reporter: inconclusive; VDR viability: inconclusive

Results for COc1ccc(C(=O)n2nnc3ccccc32)cc1OC ?
PLK1 PBD inh: 9.47µM*; VDR inh: 50.1µM*; TSHR antag: -5.9; uPA generation: -1.4%; TSG101-PTAP inh: -1.1%; VDR confirm: inconclusive; VDR FP: inconclusive; VDR bla reporter: 32.9%; VDR viability: 0.7%

Results for CC(C)CNC(=O)C1(C)CCCN1C(=O)c1ccc2ccccc2n1 (centres undefined) ?
PLK1 PBD inh: -2.0%

How did COc1cccc(/C=C2\C(=O)N(c3cccc(C)c3)C(=O)c3ccccc32)c1 do in these assays?
PLK1 PBD inh: 2.67µM*; VDR inh: inconclusive; TSHR antag: 10.4; uPA generation: -1.2%; TSG101-PTAP inh: -10.0%; VDR confirm: 7.94*; VDR FP: 3.16µM*; VDR bla reporter: -11.8%; VDR viability: 7.3%

Assay outcomes (PubChem)
